From PubChem
Pol eta inh: blocks human DNA polymerase eta activity | Potency, µM (highest dose often 114 µM), for inactives: at the highest dose activity change, negative = inhibition, most hits filed as inhibitors | 390,000 tested, 1.2% active | recombinant Pol eta, fluorescent DNA replication assay | Q9Y253 | AID 588591; also: % is scaled to controls: 0 for no effect and ±100 for the full control effect
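Fluorescent replication assay: 50 nM final substrate added after a 15 min room-temperature compound preincubation with 10 nM enzyme. Signal taken at 0 min and again at 10 min.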
WRN helicase inh-1: inhibitors of human WRN helicase; Q14191; WRN helicase unwinding, fluorescent forked duplex, kinetic; Potency, µM (series often up to 114 µM), without a hit: top-dose activity change, negative = inhibition, usual class: inhibitors; 360,000 tested, 0.46% active; also: % is scaled to controls: 0 for no effect and ±100 for the full control effect; nearly all actives have a fitted effect of over 55% in size
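WRN at 20 nM final was preincubated with compound for 15 min at room temperature; reaction started with 100 nM forked duplex oligonucleotide carrying fluorophore and quencher plus 2 mM ATP (final). Unwinding followed kinetically by red fluorescence (ex 525/em 598 nm).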
POLK inh: DNA polymerase kappa (human) inhibition. Q9UBT6. purified Pol kappa, fluorescent DNA synthesis assay, 10 min. Potency, µM (series often up to 107 µM), inactives show at the highest dose activity, negative = inhibition, actives largely listed as inhibitors. 400,000 tested, 0.53% active; also: % is scaled to controls: 0 for no effect and ±100 for the full control effect
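10 nM Pol kappa was preincubated with compounds for 15 min at room temperature. Reaction started with 50 nM (final) substrate. Fluorescence read kinetically at 0 and 10 min.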
Pol beta inh: DNA polymerase beta (human) inhibition; 340,000 tested, 1.3% active; Potency, µM (series often up to 114 µM), for inactives: at the highest dose activity change, negative = inhibition, hits mostly inhibitors; Pol beta primer extension/strand displacement, fluorescence kinetic; AID 485314; P06746; also: % is scaled to controls: 0 for no effect and ±100 for the full control effect
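Reaction started by 50 nM substrate onto compound-treated Pol beta (10 nM, 15 min preincubation, room temperature); plates read at 0 min and 10 min. Normalized concentration-effect data fitted by four-parameter Hill equation.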
POLI inh: DNA polymerase iota (human) inhibition; Pol iota fluorescent replication assay, 10 min; AID 588590; Q9UNA4; Potency, µM (titrated, usually from 115 µM), without a hit: at the highest dose activity, negative = inhibition, usual class: inhibitors; 390,000 tested, 1% active
Target sequence (Q9UNA4 whole entry, looked up): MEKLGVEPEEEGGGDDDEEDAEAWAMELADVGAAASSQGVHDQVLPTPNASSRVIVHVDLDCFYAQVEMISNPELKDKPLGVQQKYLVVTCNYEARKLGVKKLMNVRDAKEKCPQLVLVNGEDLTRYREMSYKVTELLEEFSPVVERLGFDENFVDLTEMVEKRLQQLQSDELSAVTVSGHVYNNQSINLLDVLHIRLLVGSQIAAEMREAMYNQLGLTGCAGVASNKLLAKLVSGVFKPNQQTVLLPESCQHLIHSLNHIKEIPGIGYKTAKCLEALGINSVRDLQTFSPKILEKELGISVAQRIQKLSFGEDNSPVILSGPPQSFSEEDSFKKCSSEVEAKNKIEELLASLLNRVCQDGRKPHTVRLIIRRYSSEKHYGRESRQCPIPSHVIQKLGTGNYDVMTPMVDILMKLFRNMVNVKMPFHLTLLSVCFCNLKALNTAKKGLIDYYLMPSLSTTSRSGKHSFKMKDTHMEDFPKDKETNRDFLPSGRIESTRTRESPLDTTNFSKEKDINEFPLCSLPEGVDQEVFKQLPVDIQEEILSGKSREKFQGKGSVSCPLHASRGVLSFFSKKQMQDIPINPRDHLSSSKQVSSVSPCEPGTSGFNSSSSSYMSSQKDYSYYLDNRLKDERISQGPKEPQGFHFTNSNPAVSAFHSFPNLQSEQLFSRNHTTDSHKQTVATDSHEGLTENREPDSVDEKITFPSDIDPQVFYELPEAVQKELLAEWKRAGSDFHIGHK
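Fluorescent replication assay read twice, at 0 min and 10 min after adding 50 nM (final) substrate. Enzyme (10 nM) and compounds were first incubated 15 min at room temperature; enzyme-free buffer wells were negative controls.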
FEN1 inh-1: inhibitors of human flap endonuclease 1. P39748. Recombinant FEN1 flap cleavage, fluorescence, 15 min. Potency, µM (doses to about 114 µM), for the others: top-dose activity change, negative = inhibition, actives largely listed as inhibitors. 390,000 tested, 0.35% active. AID 588795; also: % is scaled to controls: 0 for no effect and ±100 for the full control effect; nearly all actives have a fitted effect of over 65% in size
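Enzyme 10 nM, 15 min RT preincubation with compound; start with substrate 50 nM final; reads at 0 and 15 min; qHTS titration, four-parameter Hill fit.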
FEN1 inh-2: confirmation of human FEN1 inhibitors; Potency, µM, usual class: inhibitors; 880 tested, 79% active; shares compounds with FEN1 inh-1; FEN1 flap cleavage, TAMRA/BHQ2 fluorogenic DNA substrate; AID 720498; also: nearly all actives have a fitted effect of over 60% in size
WRN helicase inh-2: confirmation of human WRN helicase inhibitors | shares compounds with WRN helicase inh-1 | WRN helicase DNA unwinding, fluorescence kinetic | Potency, µM (doses to about 57.1 µM), for the others: top-dose activity, negative = inhibition, actives largely listed as inhibitors | 610 tested, 63% active | AID 720497; also: nearly all actives have a fitted effect of over 65% in size
TO displacement: DNA binding via thiazole orange displacement. 610 tested, 10% active. thiazole orange DNA binding displacement, fluorescence. shares compounds with WRN helicase inh-1. Potency, µM (doses to about 57.1 µM), for inactives: at the top dose activity change, negative = inhibition, hits mostly inhibitors;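 also: drop in dye fluorescence marks compound binding to DNA; % is scaled to controls: 0 for no effect and ±100 for the full control effect; nearly all actives have a fitted effect of over 60% in size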
BLM counter: blocks human BLM helicase in WRN counterscreen. shares compounds with WRN helicase inh-1. 610 tested, 60% active. Recombinant BLM helicase DNA unwinding, red fluorescence. Potency, µM (top dose mostly 57.1 µM), inactives show at the top dose activity change, negative = inhibition, actives largely listed as inhibitors. AID 720503; also: nearly all actives have a fitted effect of over 60% in size
* marks the source's active call; other numbers are inactive results; ? = inconclusive; / = no result shown; [ ] = remark or other dose. This is a sample that favours compounds with a hit; in the whole collection about 2.4% have one here. Calls follow the shape of the dose curve; as a rule, active = well fitted curve in the direction sought with a large enough effect; inconclusive = small, poorly fitted or top-dose-only effect, or another doubt; inactive = no such curve, though single readings can be large; an effect the other way counts as inactive or inconclusive. Potency is read from the fitted curve at half-maximal effect.

SMILES	Pol eta inh	WRN helicase inh-1	POLK inh	Pol beta inh	POLI inh	FEN1 inh-1	FEN1 inh-2	others
O=C(C[N+]1(CCc2ccccc2)CCOCC1)c1cccc([N+](=O)[O-])c1	/	/	2%	/	9%	-1%	/
O=C(ONC(=O)C1CCCCC1C(=O)NOC(=O)c1ccccc1)c1ccccc1 (stereo not drawn)	-22%	1%[11.6 µM]	-3%	/	3%	18µM*	13*
Nc1ccc(Cn2ccc3c4c(N)nc(N)nc4ccc32)cc1	?	16µM*	-33%	/	56%	25µM*	43*	WRN helicase inh-2=22µM*;TO displacement=76%;BLM counter=14µM*
CC(C)(C)N(Cc1ccccc1)C(=O)COC(=O)c1ccc([N+](=O)[O-])o1	?	6%	-2%	/	1%	?	21*
Cc1cc(C)c2nccc(C)c2c1	/	/	-3%	/	8%	-18%	/
CN1CCc2cc3c(cc2C(=O)Cc2ccc4c(c2C1)OCO4)OCO3	/	/	-9%[19.4 µM]	/	/	/	/
CCOc1ccc2nc(NC3=NC(C)(C)C=C(C)N3)nc(C)c2c1	-6%	86%	7%	27%	13%	40µM*	17*
S=c1[nH]nc(-c2cc(-c3ccccc3)n[nH]2)n1/N=C/c1c(Cl)cccc1Cl	79µM*	?	?	14µM*	20µM*	?	?
Cc1ccc2cccc(NC(=O)c3ccc(-c4cc(Cl)ccc4Cl)o3)c2n1	2%	/	-10%	4%	-11%	-4%	/
COc1ccc(C2Nc3ccccc3NC3=C2C(=O)CC(C)(C)C3)cc1 (stereo not drawn)	-10%	-13%	12%	45%	?	-7%	/
CN1CCC[C@H]1CCNc1ccc2c(=O)c3ccccc3n(C)c2c1	?	?	?	/	28µM*	56µM*	43*
CN(C)c1ccc(C2=Cc3ccccc3C2)cc1	/	/	?	/	?	-8%	/
Clc1ccccc1-c1nn2c(-c3cc(-c4ccccc4)n[nH]3)nnc2s1	/	/	-6%	/	?	-1%	/
CCOC(=O)c1cccc(NC(=O)c2oc3c(c2C)-c2nn(CC)cc2CC3)c1	-5%	/	-18%	-12%	31%	5%	/
NC(=O)C1C(=O)c2ccccc2C1(C[N+](=O)[O-])c1ccccc1 (stereo not drawn)	-15%	4%[11.6 µM]	-8%	/	73%	45µM*	43*
COc1ccc2nc(C)cc(N/N=C/c3ccc(F)cc3)c2c1	-5%	5%	-13%	-3%	-20%	?	/
COc1cc(/C=C/C(=O)c2ccc(NS(=O)(=O)c3ccc(C)cc3)cc2)ccc1OC(F)F	?	-9%	-9%	-1%	-19%	-12%	/
Cc1cccc(NC(=O)C(=O)NNC(=O)c2ccc(C(C)(C)C)cc2)c1	-24%	6%	-10%	-27%	53%	9%	/
c1ccc2c(c1)c1c(c3ccccc32)CN2CCCC2C1 (stereo not drawn)	?	0%[11.6 µM]	-31%	/	?	18µM*	38*
COc1ccc(/C=N/NC(=O)c2ccccc2OC)cc1COc1ccccc1[N+](=O)[O-]	-15%	?	-1%	?	-29%	3%	/	WRN helicase inh-2=?;TO displacement=-5%;BLM counter=-20%
CC(=O)Nc1cccc(C(=O)/C=C/c2ccco2)c1	?	-15%	-32%	8%	?	1%	/
O=C(NC(c1ccco1)c1cc(Cl)c2cccnc2c1O)c1ccsc1 (stereo not drawn)	/	/	/	/	/	/	?
CCOc1ccc(S(=O)(=O)N(C)c2ccc(OCC(=O)Nc3nccs3)cc2)cc1	-4%	-9%	-12%	-2%	-18%	-24%	/
O=C(Nc1ccc([N+](=O)[O-])cc1Cl)c1cc(Cl)cc(Cl)c1O	/	/	8%	/	?	4%	/
Cc1ccc(OCCCCn2nnc3sc4c(c3c2=O)CCCC4)cc1	/	/	-9%	-2%	6%	2%	/
SMILES	Pol eta inh	WRN helicase inh-1	POLK inh	Pol beta inh	POLI inh	FEN1 inh-1	FEN1 inh-2	others
CCOc1ccc2nc(NC3=NC(c4ccc(OC)cc4)CC(=O)N3)nc(C)c2c1 (stereo not drawn)	-24%	50µM*	-12%	33%	14%	79µM*	76*
COc1cc(Cl)c(C)cc1NC(=O)c1cc2c(s1)-c1c(C)cccc1OC2	-7%	/	-9%	3%	2%	1%	/
COC(=O)CN1C(=O)[C@@H]2[C@H](C1=O)[C@@H]1CC(C(=O)OC)=C[C@@H](C(=O)OC)C3C1=C(C(=O)[C@]3(C)NC(=O)c1ccccc1)[C@@H]2C (stereo partly drawn)	/	/	-4%	/	10%	15%	/
O=[N+]([O-])c1ccc(/C=N/Nc2nc(N3CCCCC3)nc(N3CCCCC3)n2)cc1	-2%	-1%	-2%	4%	6%	16%	/
COc1cccc(CNC(=O)c2ccc3c(c2)N(Cc2ccc(F)cc2Cl)C(=O)c2ccccc2S3)c1	-14%	/	-9%[60.1 µM]	2%	15%	-2%	/
COc1ccc(OC)c(Nc2nc(NCCCN(C)C)nc(N)c2[N+](=O)[O-])c1	50µM*	35µM*	?	35µM*	32µM*	13µM*	48*
O=C(COC(=O)c1ccc([N+](=O)[O-])o1)Nc1cccc(S(=O)(=O)N2CCOCC2)c1	-15%	6%	-9%	11%	119%	28µM*	19*
CCOC(=O)C1=C(O)C(=O)C(C(=O)OCC)C1 (stereo not drawn)	-16%	5%	0%	/	12%	4.5µM*	8.5*
CCOC(=O)c1nn(-c2ccccc2C)c(=O)c2c(N)scc12	-4%	?	-9%	-26%	?	-4%	/	WRN helicase inh-2=?;TO displacement=35%;BLM counter=?
COc1ccc(S(=O)(=O)N2CCOCC2)cc1NC(=O)COC(=O)c1ccc([N+](=O)[O-])s1	?	-13%[11.6 µM]	-24%	/	89µM*	-20%	6.7*
Cc1cccc2nc(-c3cccc(NC(=O)c4ccc(Cl)cc4)c3)cn12	2%	-2%[11.6 µM]	-5%	1%	?	?	60*
